The source of these data is PubChem BioAssay (EPA / NIEHS).

Assay [1] deals with Nuclear respiratory factor 1 (Homo sapiens) (UniProt Q16656). The assay can be described thus: ATG_NRF1_CIS: Attagene CIS-FACTORIAL HepG2 Assay for human Nuclear Respiratory Factor 1 (NRF1) Orphan Gene (AID 2282987). The settings on record: HepG2 NRF1 cis-element reporter, Attagene multiplex; actives raise or lower the signal. In a few lines: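 Endogenous NRF1-driven reporter transcription measured in transiently transfected human HepG2 liver cells. Readout: reporter mRNA by RT-PCR and capillary electrophoresis with fluorescence detection, 24 h post-dosing. Gain or loss of signal fitted relative to DMSO baseline.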

A short description of assay [2]: ATG_NFI_CIS: Attagene CIS-FACTORIAL HepG2 Assay for human Nuclear Factor I (NFI) (AID 2282989). Particulars: HepG2 cis-regulatory reporter, NFI response element transcription; actives raise or lower the signal. In a few lines: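 After transient transfection of HepG2 with cis-promoter reporter constructs and 24 h dosing, RNA is reverse-transcribed, amplified, 6-FAM end-labelled and HpaI-digested before capillary analysis. Bidirectional curve fitting against DMSO.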

Assay [3] deals with Myc proto-oncogene protein (Homo sapiens) (UniProt P01106). As to the kind of experiment: ATG_Myc_CIS: Attagene CIS-FACTORIAL HepG2 Assay for human Myelocytomatosis (Myc) Proto-Oncogene Transcription Factor (AID 2282990). Particulars: HepG2, Attagene cis-reporter transcription factor activity; actives raise or lower the signal. In a few lines:
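Cells of the HepG2 human liver line bear multiple cis-driven reporter transcription units. Reporter mRNA after 24 h exposure is reverse-transcribed, amplified, labelled and resolved by capillary electrophoresis, with gain- or loss-of-signal fitting relative to DMSO.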

Assay [4] is described as follows: ATG_NF_kB_CIS: Attagene CIS-FACTORIAL HepG2 Assay for human Nuclear Factor Kappa B (NF-kB) (AID 2282991). The settings on record: HepG2 Attagene cis-factorial NF-kB reporter mRNA; actives raise or lower the signal. The gist of the method: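 Read-out: reporter transcript levels quantified by RT-PCR plus capillary electrophoresis of 6-FAM-labelled, HpaI-cut fragments. Transfected HepG2 cells, 24 h compound exposure, endogenous NF-kB-driven cis element; gain or loss scored versus DMSO.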

Assay [5] in a line: ATG_Oct_MLP_CIS: Attagene CIS-FACTORIAL HepG2 Assay for human Octamer-Binding Transcription Factor (Oct) (AID 2282993). Particulars: HepG2 Attagene cis-factorial Oct reporter, mRNA; actives raise or lower the signal. In a few lines:
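Cells of the HepG2 line express promoter-controlled reporter sequences whose mRNA levels, after 24 h treatment, are measured by RT-PCR and capillary electrophoresis. Increases and decreases are scored relative to DMSO.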

Assay [6] deals with Cellular tumor antigen p53 (Homo sapiens) (UniProt P04637). As to the kind of experiment: ATG_p53_CIS: Attagene CIS-FACTORIAL HepG2 Assay for human p53 Transcription Factor (AID 2282994). Particulars: HepG2 p53 cis-element reporter, Attagene mRNA; actives raise or lower the signal. In a few lines:
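Steps: transfect HepG2 with multiplexed cis reporter constructs; dose chemicals 24 h; extract RNA, reverse-transcribe, PCR-amplify reporter sequences; FAM-label, HpaI-digest, resolve fragments by CE. Activity fitted both directions relative to DMSO.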

Assay [7] can be described thus: BSK_3C_TissueFactor: BioMAP Diversity Plus: 3C Assay for Tissue Factor Biomarker Activity (AID 2282997). Particulars: BioMAP 3C HUVEC, tissue factor biomarker readout; actives raise or lower the signal. The gist of the method:
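After a 24 h chemical exposure of primary human umbilical vein endothelial cells, Tissue Factor levels were quantified by ELISA.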

Assay [8] can be described thus: BSK_3C_uPAR: BioMAP Diversity Plus: 3C Assay for Urokinase-type plasminogen activator receptor (uPAR) Biomarker Activity (AID 2282998). Particulars: BioMAP 3C HUVEC, uPAR biomarker ELISA; actives raise or lower the signal. In a few lines:
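Endothelial primary cells of human umbilical vein origin received test chemical; 24 h later uPAR was assayed by ELISA. Fitting was bidirectional, DMSO as negative control.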

A short description of assay [9]: BSK_3C_VCAM1: BioMAP Diversity Plus: 3C Assay for Vascular cell adhesion molecule 1 (VCAM1) Biomarker Activity (AID 2282999). The settings on record: BioMAP 3C HUVEC, VCAM1 ELISA, cytokine-stimulated; actives raise or lower the signal. In a few lines: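 Activity fitted in both directions relative to DMSO, with ELISA measurement of the surface marker on primary HUVEC (3C) at 24 h post-treatment; parallel SRB staining (0.1% SRB, TCA-fixed, 560 nm) flagged overt cytotoxicity.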
On the technique in general: An ELISA detects its analyte on a solid surface through an enzyme-linked reagent.

Assay [10] is described as follows: BSK_4H_Eotaxin3: BioMAP Diversity Plus: 4H Assay for Eotaxin 3 Biomarker Activity (AID 2283000).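 As to outcome: CCL26 protein level quantified by ELISA in parallel with SRB cytotoxicity check.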 Particulars: primary human endothelial cells (HUVEC); actives raise or lower the signal. The gist of the method:
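Chemicals were added to human umbilical vein endothelium cultures, and Eotaxin-3 was quantified by ELISA at 24 h. Values were derived by bidirectional fitting with DMSO serving as negative control and activity baseline.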

Assay [11] has as its target human Peroxisome Proliferator-activated Receptor alpha (PPARa), PPARA (gene 5465) (UniProt Q07869). As to the kind of experiment: ATG_PPARa_TRANS: Attagene TRANS-FACTORIAL HepG2 Assay for human Peroxisome Proliferator-activated Receptor alpha (PPARa) (AID 2283001; active = hit-call score of the fitted dose curve at least 0.9, where 1 is the maximum;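 as to AC50: potency for gain of reporter signal over DMSO so agonist or activator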). The gist of the method:
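Reporter transcripts quantified by RT-PCR plus capillary electrophoresis after 24 h treatment, fitted upward relative to DMSO. Cells: human HepG2 transiently carrying multiple GAL4-UAS reporter units driven by NR-Gal4 chimeras.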

The target of assay [12] is human Peroxisome Proliferator-activated Receptor delta (PPARd), PPARD (gene 5467) (UniProt Q03181). The assay can be described thus: ATG_PPARd_TRANS: Attagene TRANS-FACTORIAL HepG2 Assay for human Peroxisome Proliferator-activated Receptor delta (PPARd) (AID 2283002; active = hit-call score of the fitted dose curve at least 0.9, where 1 is the maximum). The gist of the method: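 Cell-based TRANS reporter: HepG2, transient MRTU transfection, 24 h exposure. Readout = reporter mRNA (RT-PCR/CE, 6-FAM). Gain-of-signal fit vs DMSO control.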

Read-out in assay [13]: Intercellular Adhesion Molecule 1 (ICAM1), ICAM1 (gene 3383)
As to the kind of experiment: BSK_3C_ICAM1: BioMAP Diversity Plus: 3C Assay for Intercellular Adhesion Molecule 1 (ICAM1) Biomarker Activity (AID 2283003). Particulars: primary human endothelial cells (HUVEC); actives raise or lower the signal. The gist of the method: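 Chemicals are dosed onto primary human umbilical vein endothelium (3C system). After 24 h, ICAM-1 is measured by ELISA, and responses are fitted bidirectionally relative to DMSO.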

A short description of assay [14]: BSK_3C_Proliferation: Cell Proliferation Assessment in the BioMAP Diversity Plus: 3C Assay (AID 2283006).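 As to AC50: potency may reflect either rise or fall in cell number versus DMSO.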 Particulars: primary human endothelial cells (HUVEC). The gist of the method:
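Cells (human umbilical vein endothelial, sub-confluent) receive test chemical; after 48 h they are fixed in 10% trichloroacetic acid, stained with 0.1% SRB and read at 560 nm. Activity is referenced to DMSO, fitting increases and decreases.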

Assay [15] has as its target Peroxisome proliferator-activated receptor gamma (Homo sapiens) (UniProt P37231). As to the kind of experiment: ATG_PPARg_TRANS: Attagene TRANS-FACTORIAL HepG2 Assay for human Peroxisome Proliferator-activated Receptor-gamma (PPARg) (AID 2283007; active = hit-call score of the fitted dose curve at least 0.9, where 1 is the maximum). In a few lines: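 Read-out: reporter mRNA induction, detected by fluorescence after RT-PCR and capillary electrophoresis. Transiently transfected human HepG2 liver cells carrying a chimeric NR-Gal4 construct were dosed for 24 h; activity was fitted upward relative to DMSO.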

For assay [16], the target named is Nuclear receptor subfamily 1 group I member 2 (Homo sapiens) (UniProt O75469). The assay can be described thus: ATG_PXR_TRANS: Attagene TRANS-FACTORIAL HepG2 Assay for human Pregnane X Receptor (PXR) (AID 2283008; active = hit-call score of the fitted dose curve at least 0.9, where 1 is the maximum). In a few lines: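 HepG2 transfected (FuGene 6) with GAL4-UAS reporter units + PXR-Gal4 chimera; dosed 24 h. Total RNA → oligo(dT) RT → PCR → 6-FAM primer extension → HpaI cut → CE. Gain-of-signal vs DMSO.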

Assay [17] addresses human Retinoic Acid Receptor gamma (RARg), RARG (gene 5916) (UniProt P13631). The assay can be described thus: ATG_RARg_TRANS: Attagene TRANS-FACTORIAL HepG2 Assay for human Retinoic Acid Receptor gamma (RARg) (AID 2283009; active = hit-call score of the fitted dose curve at least 0.9, where 1 is the maximum). In a few lines:
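TRANS format measured activity of exogenous NR-GAL4 fusion (RARg) in transfected HepG2 liver cells after 24 h dosing. Induced reporter RNA was detected by RT-PCR/capillary electrophoresis fluorescence, analysed in the positive direction against DMSO.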

Assay [18] in a line: ATG_NRF2_ARE_CIS: Attagene CIS-FACTORIAL HepG2 Assay for human Nuclear Factor Erythroid 2 Related Factor 2 (NFR2) response to Antioxidant Response Elements (ARE) (AID 2282992). The settings on record: HepG2 Attagene ARE/NRF2 reporter, transcription factor activity; actives raise or lower the signal. The gist of the method:
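Endogenous transcription factor activity in human liver HepG2 cells is tracked via a cis-element-driven reporter within a multiplexed set. mRNA induction is read by RT-PCR and capillary electrophoresis after 24 h, with DMSO as baseline.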

For assay [19], the target named is human Retinoic Acid Receptor beta (RARb), RARB (gene 5915) (UniProt P10826). The assay can be described thus: ATG_RARb_TRANS: Attagene TRANS-FACTORIAL HepG2 Assay for human Retinoic Acid Receptor beta (AID 2283004; active = hit-call score of the fitted dose curve at least 0.9, where 1 is the maximum). The gist of the method: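 Transient transfection of HepG2 with multiple reporter units → chemical dosing, 24 h → total RNA isolation → RT with oligo(dT) → reporter-specific PCR, 6-FAM primer extension, HpaI digest → capillary electrophoresis. Positive direction vs DMSO control.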

Assay [20] addresses Retinoic acid receptor alpha (Homo sapiens) (UniProt P10276). The assay can be described thus: ATG_RARa_TRANS: Attagene TRANS-FACTORIAL HepG2 Assay for human Retinoic Acid Receptor alpha (RARa) (AID 2283005; active = hit-call score of the fitted dose curve at least 0.9, where 1 is the maximum). The gist of the method: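 Reporter transcripts, measured by RT-PCR with fluorescent labeling and capillary electrophoresis after 24 h dosing, reflect activity of an exogenous human RARa–GAL4 fusion in transiently transfected HepG2. Fitted for increase relative to DMSO.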

Results filed as inconclusive are left out. Active and inactive are the calls of the source. The calls were made as follows, unless noted: active = hit-call score of the fitted dose curve at least 0.9, where 1 is the maximum; inactive = score below 0.9.

Sequence of Nuclear receptor subfamily 1 group I member 2 (Homo sapiens) (O75469 whole entry, looked up, the tested form may be a part): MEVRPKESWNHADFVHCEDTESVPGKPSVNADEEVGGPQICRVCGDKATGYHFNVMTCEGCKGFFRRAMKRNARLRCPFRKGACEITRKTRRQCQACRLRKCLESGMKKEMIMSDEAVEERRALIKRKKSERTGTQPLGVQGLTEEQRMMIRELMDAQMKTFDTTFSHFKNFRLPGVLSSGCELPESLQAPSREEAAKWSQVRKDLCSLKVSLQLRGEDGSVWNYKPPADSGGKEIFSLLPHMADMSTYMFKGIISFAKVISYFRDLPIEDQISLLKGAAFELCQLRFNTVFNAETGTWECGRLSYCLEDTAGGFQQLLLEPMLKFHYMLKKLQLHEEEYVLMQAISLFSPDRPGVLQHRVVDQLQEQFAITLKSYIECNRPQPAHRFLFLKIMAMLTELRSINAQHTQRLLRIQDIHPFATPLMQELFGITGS
Sequence of Nuclear respiratory factor 1 (Homo sapiens) (Q16656 whole entry, looked up): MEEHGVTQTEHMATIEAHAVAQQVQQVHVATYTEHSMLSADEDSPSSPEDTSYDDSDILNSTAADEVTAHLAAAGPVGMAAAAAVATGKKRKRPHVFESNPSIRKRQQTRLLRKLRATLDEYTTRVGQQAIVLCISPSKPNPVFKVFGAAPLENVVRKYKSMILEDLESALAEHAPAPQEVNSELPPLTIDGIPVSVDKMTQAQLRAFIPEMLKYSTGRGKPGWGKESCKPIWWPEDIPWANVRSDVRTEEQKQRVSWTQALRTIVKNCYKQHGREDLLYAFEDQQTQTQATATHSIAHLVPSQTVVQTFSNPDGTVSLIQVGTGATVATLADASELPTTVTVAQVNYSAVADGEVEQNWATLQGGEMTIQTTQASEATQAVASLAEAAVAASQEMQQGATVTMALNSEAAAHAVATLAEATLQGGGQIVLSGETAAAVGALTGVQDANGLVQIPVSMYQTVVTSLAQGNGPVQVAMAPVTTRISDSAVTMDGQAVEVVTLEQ
Sequence of human Peroxisome Proliferator-activated Receptor delta (PPARd), PPARD (gene 5467) (Q03181 whole entry, looked up): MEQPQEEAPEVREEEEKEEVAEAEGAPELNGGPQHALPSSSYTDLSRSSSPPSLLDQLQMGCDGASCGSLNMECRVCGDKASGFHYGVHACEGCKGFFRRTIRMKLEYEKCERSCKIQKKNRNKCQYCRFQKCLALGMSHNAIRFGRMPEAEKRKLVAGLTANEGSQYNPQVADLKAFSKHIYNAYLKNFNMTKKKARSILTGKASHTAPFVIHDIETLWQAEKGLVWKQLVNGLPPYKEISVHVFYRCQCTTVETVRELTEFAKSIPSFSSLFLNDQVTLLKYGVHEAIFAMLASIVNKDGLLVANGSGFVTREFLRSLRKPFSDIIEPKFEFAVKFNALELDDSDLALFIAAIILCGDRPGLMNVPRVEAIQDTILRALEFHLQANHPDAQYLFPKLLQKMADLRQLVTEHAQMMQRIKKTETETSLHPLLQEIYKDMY
Sequence of human Retinoic Acid Receptor gamma (RARg), RARG (gene 5916) (P13631 whole entry, looked up, the tested form may be a part): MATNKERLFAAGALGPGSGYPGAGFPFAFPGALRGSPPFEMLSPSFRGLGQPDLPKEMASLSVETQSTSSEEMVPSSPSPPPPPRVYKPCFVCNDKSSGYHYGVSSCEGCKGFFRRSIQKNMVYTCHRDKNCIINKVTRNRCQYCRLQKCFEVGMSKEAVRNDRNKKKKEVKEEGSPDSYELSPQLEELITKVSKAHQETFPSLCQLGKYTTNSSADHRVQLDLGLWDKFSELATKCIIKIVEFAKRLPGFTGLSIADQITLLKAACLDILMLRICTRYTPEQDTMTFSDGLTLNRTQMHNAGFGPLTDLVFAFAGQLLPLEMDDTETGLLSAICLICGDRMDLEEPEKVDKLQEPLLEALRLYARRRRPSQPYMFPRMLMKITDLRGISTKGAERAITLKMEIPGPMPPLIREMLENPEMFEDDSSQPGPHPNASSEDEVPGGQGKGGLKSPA
Sequence of Myc proto-oncogene protein (Homo sapiens) (P01106 whole entry, looked up): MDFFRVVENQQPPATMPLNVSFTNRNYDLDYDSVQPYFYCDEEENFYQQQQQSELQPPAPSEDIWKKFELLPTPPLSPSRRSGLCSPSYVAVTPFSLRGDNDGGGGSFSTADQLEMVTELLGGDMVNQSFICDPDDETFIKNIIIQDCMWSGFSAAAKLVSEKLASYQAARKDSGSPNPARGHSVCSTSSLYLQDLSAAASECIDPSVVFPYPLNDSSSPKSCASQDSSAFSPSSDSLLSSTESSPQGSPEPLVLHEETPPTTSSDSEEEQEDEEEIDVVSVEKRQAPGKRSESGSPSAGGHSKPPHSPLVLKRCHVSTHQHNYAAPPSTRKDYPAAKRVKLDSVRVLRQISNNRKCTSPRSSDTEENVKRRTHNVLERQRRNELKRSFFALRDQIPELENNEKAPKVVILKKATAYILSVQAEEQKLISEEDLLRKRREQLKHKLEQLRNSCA
Sequence of human Peroxisome Proliferator-activated Receptor alpha (PPARa), PPARA (gene 5465) (Q07869 whole entry, looked up, the tested form may be a part): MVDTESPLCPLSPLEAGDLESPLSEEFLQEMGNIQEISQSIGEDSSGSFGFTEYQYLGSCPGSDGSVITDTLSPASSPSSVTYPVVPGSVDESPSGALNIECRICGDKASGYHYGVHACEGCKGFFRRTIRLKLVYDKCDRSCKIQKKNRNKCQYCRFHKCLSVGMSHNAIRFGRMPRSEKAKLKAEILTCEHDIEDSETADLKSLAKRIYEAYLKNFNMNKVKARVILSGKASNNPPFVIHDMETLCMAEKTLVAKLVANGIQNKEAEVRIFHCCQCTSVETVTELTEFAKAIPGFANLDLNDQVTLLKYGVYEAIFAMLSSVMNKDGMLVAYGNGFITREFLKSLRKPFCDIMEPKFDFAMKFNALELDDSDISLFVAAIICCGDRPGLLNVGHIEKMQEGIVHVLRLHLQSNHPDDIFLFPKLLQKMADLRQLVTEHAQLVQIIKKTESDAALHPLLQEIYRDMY
Sequence of Peroxisome proliferator-activated receptor gamma (Homo sapiens) (P37231 whole entry, looked up, the tested form may be a part): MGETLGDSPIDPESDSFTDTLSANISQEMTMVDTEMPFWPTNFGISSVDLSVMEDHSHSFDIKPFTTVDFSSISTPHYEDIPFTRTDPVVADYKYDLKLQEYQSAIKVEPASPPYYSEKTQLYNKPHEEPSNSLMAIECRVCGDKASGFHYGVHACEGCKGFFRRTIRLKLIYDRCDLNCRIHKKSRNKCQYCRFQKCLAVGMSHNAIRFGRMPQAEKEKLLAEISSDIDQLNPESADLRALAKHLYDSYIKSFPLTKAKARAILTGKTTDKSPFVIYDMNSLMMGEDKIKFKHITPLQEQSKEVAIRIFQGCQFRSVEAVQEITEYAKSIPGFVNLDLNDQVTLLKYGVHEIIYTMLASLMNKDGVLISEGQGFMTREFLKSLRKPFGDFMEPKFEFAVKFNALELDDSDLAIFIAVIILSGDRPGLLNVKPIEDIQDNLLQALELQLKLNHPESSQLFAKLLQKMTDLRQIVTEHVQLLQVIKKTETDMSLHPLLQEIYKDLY
Sequence of Retinoic acid receptor alpha (Homo sapiens) (P10276 whole entry, looked up, the tested form may be a part): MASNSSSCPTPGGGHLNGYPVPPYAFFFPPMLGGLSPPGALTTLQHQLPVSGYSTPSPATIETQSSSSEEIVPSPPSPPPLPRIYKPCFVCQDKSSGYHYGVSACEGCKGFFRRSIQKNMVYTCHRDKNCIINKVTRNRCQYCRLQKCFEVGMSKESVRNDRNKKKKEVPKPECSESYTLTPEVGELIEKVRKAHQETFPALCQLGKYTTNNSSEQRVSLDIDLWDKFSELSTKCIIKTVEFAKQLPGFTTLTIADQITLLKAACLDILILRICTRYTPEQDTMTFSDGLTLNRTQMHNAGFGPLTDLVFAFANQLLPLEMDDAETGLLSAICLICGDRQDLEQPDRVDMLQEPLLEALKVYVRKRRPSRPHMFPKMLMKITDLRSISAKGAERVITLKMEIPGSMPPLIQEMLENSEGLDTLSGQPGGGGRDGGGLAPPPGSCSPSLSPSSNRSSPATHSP
Sequence of Cellular tumor antigen p53 (Homo sapiens) (P04637 whole entry, looked up, the tested form may be a part): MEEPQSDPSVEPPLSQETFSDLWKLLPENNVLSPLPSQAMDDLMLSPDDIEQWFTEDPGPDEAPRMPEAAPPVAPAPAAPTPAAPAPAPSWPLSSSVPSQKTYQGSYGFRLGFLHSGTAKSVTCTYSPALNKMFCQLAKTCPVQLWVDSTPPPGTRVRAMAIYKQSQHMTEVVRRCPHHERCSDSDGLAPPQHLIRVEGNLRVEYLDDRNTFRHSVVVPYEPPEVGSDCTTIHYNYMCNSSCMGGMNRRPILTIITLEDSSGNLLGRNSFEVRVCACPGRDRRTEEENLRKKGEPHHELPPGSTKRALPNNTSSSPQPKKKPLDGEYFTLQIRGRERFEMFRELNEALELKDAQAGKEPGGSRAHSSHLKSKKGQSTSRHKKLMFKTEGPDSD
Sequence of human Retinoic Acid Receptor beta (RARb), RARB (gene 5915) (P10826 whole entry, looked up): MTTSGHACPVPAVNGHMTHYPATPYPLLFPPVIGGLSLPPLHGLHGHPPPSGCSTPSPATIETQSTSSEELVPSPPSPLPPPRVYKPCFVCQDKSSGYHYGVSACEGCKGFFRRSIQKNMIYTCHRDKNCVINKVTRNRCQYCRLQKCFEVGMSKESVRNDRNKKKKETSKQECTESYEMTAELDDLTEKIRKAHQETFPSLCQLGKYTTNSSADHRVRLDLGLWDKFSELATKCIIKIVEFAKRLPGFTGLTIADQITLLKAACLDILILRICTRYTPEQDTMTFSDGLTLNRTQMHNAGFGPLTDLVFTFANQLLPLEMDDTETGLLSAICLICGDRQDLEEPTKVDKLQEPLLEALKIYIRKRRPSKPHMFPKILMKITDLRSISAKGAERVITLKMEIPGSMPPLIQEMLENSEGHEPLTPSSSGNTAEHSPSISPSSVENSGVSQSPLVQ

In the case of `O=C(O)C(F)(F)OC(F)(F)C(F)(F)OC(F)(F)C(F)(F)OC(F)(F)F`, the call in [1], in assay [2], in assay [3], in assay [4], in [5] and in [6] was inactive. In addition, the result in assay [7], in assay [8], in [9], in [10], in assay [12] and in [13] was inactive. Also, the result in assay [14], in assay [16] and in assay [17] was inactive. In addition, the AC50 was 15.4 µM (active) in assay [11] and 17.9 µM (active) in assay [15].

With `CC(C)(C)c1cc(Cc2cc(C(C)(C)C)c(O)c(C(C)(C)C)c2)cc(C(C)(C)C)c1O`, the call in assay [1], in assay [2], in [3], in [4], in assay [18] and in assay [5] was inactive. In addition, the call in assay [19], in assay [20], in assay [15] and in [17] was inactive. Besides, the AC50 in [16] was 0.631 µM (active).

For the compound `CCN(CC)c1ccc(N=Nc2ccccc2)cc1`, the AC50 in assay [1] was 35.4 µM (active); in assay [18], 3.86 µM (active); in assay [8], 20 µM (active); in assay [9] it was 20 µM (active); in assay [10] it was 13 µM (active); in assay [14] it was 12 µM (active). Moreover, the AC50 in assay [15] is 4.67 µM (active); in assay [16], 4.22 µM (active). Further, the call in assay [2], in assay [3], in [4], in assay [5], in assay [7] and in [11] was inactive. The result in [12], in assay [13] and in [17] was inactive.

Consider `O=C(O)CCC(F)(F)C(F)(F)C(F)(F)C(F)(F)C(F)(F)C(F)(F)C(F)(F)F`, for which the result in assay [1], in assay [2], in assay [3], in assay [4], in assay [5] and in assay [7] was inactive. In addition, the result in assay [8], in assay [9], in assay [10], in [11], in [12] and in [13] was inactive. The outcome in assay [14] and in [16] was inactive. The AC50 in assay [6] is 204 µM (active); in assay [15] it was 150 µM (active).

Consider `N#CCCOCCC#N`, for which the compound was called inactive in assay [1], in assay [2], in [3], in assay [4], in assay [18] and in assay [5]. In addition, the compound was called inactive in [20], in assay [15], in assay [16] and in [17].

In general, AC50 refers to the concentration giving half of the maximal activity seen.
